Test results as given in PubChem BioAssay (NCATS).
Records with an inconclusive call do not appear. Calls of active or inactive are those of the source. Calls follow the shape of the dose curve; as a rule, active = well fitted curve in the direction sought with a large enough effect; inconclusive = small, poorly fitted or top-dose-only effect, or another doubt; inactive = no such curve, though single readings can be large; an effect the other way counts as inactive or inconclusive.

Tests used:
[1] = target: DNA repair nuclease/redox regulator APEX1 (Homo sapiens) (UniProt P27695); assay: qHTS Validation Assay for Inhibitors of the Human Apurinic/apyrimidinic Endonuclease 1 (APE1) (AID 1705; also: potency is read from the fitted curve at half-maximal effect)
Procedure, shortened: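 qHTS, 1536-well. APE1 + cpd 15 min RT → 50 nM TAMRA/BHQ-2 THF-abasic dsDNA substrate → kinetic fluorescence, 3 reads/60 s; delta(read3−read1) = reaction progress. No-enzyme buffer = negative control.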

[2] = target: Endonuclease 4 (Escherichia coli (strain K12)) (UniProt P0A6C1); assay: Counterscreen for APE1 Inhibitors: qHTS Validation Assay for Inhibitors of Endonuclease IV (AID 1708); also: potency is read from the fitted curve at half-maximal effect
Procedure, shortened: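 The reaction buffer contained 50 mM Tris-HCl pH 7.5, 50 mM NaCl, 2 mM MgCl2, 1 mM DTT and 0.01% Tween-20. Incision of a 50 nM fluorophore/quencher THF substrate by 2 nM enzyme was measured kinetically.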

[3] = qHTS for differential inhibitors of proliferation of Plasmodium falciparum line 7G8 (AID 1815);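 also: parasite growth measured after three days of incubation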; also: potency is read from the fitted curve at half-maximal effect
[4] = qHTS for differential inhibitors of proliferation of Plasmodium falciparum line GB4 (AID 1816); settings: Potency: Plasmodium falciparum GB4 proliferation inhibition;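 also: parasite growth measured after 72 h incubation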; also: potency is read from the fitted curve at half-maximal effect
[5] = qHTS for differential inhibitors of proliferation of Plasmodium falciparum line 3D7 (AID 1876); also: potency is read from the fitted curve at half-maximal effect
[6] = qHTS for differential inhibitors of proliferation of Plasmodium falciparum line D10 (AID 1877);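 also: parasites grown with compound for 72 h before DNA staining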; also: potency is read from the fitted curve at half-maximal effect
[7] = qHTS for differential inhibitors of proliferation of Plasmodium falciparum line Dd2 (AID 1882); settings: Potency: Plasmodium falciparum Dd2 proliferation inhibition; also: nearly all actives have a fitted effect of over 65% in size; also: potency is read from the fitted curve at half-maximal effect
Procedure, shortened: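 RBC culture, 0.3% parasitemia / 2.5% Hct final; cpd added by pin tool in DMSO; 72 h, 37 C, 5% CO2; lysis buffer + SYBR Green I, o/n RT dark; FI 485/535; norm. to artemisinin 0.29 uM and DMSO.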

[8] = qHTS for differential inhibitors of proliferation of Plasmodium falciparum line HB3 (AID 1886); settings: Potency: Plasmodium falciparum HB3 proliferation inhibition;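 also: parasites grown with compound for 72 h before SYBR Green readout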; also: potency is read from the fitted curve at half-maximal effect
[9] = Counterscreen for APE1 Inhibitors: Fluorescent Dye Displacement Validation Assay (AID 1707)
Procedure, shortened: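 Reaction mixture of 250 nM Thiazole Orange and 50 nM double-stranded abasic-site DNA was dispensed, compounds were pin-transferred, and fluorescence was read at endpoint (480 nm ex, 540 nm em). Reduced fluorescence indicated dye displacement by DNA binding.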

[10] = qHTS for differential inhibitors of proliferation of Plasmodium falciparum line W2 (AID 1883); settings: Potency: Plasmodium falciparum W2 proliferation inhibition;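 also: parasites grown with compound for 72 h before lysis and staining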; also: potency is read from the fitted curve at half-maximal effect

Measured: Potency

Sequence of DNA repair nuclease/redox regulator APEX1 (Homo sapiens) (P27695 whole entry, looked up): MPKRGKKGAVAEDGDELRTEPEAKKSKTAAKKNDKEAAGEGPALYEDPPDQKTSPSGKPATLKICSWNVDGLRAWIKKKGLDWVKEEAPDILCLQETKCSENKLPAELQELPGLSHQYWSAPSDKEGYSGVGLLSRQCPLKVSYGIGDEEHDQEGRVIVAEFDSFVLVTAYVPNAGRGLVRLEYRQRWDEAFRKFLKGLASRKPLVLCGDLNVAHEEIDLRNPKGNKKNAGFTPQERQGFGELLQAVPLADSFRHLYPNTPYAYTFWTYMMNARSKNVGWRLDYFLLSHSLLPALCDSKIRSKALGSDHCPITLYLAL

Cn1c(=O)c2[nH]c(-c3ccccc3)nc2n(C)c1=O
inactive: [1] | [2] | [3] | [4] | [5] | [6] | [7] | [8]

O=C(O)CC1CCCc2ccccc2C1O (centres undefined)
inactive: [1] | [9] | [3] | [4] | [5] | [6] | [7] | [10] | [8]

CO/N=C(\C(=O)N[C@@H]1C(=O)N2C(C(=O)O)=C(COC(C)=O)CS[C@H]12)c1csc(N)n1 (stereo in doubt)
active: [1] 2.24 µM
inactive: [9] | [3] | [4] | [5] | [6] | [7] | [8]

S=C(S)OC1CC2CC1C1CCCC21 (centres undefined)
inactive: [1] | [9] | [3] | [4] | [5] | [6] | [7] | [10] | [8]

C[N+](C)(CCCCCC[N+](C)(C)CCCN1C(=O)c2cccc3cccc(c23)C1=O)CCCN1C(=O)c2cccc3cccc(c23)C1=O
active: [1] 3.55 µM | [3] 0.794 µM | [4] 0.316 µM | [5] 0.0631 µM | [6] 0.631 µM | [7] 2.24 µM | [10] 0.631 µM | [8] 0.562 µM
inactive: [2]

COc1cc(C(O)CO)ccc1OS(=O)(=O)O (centres undefined)
inactive: [1] | [2] | [3] | [4] | [5] | [6] | [7] | [10] | [8]

NCCCCCCCCCCN
inactive: [1] | [9] | [3] | [4] | [5] | [6] | [7] | [8]

CN(C)c1nc2c(Br)c(Br)c(Br)c(Br)c2[nH]1
inactive: [1] | [9] | [3] | [4] | [5] | [7]

CC(C)(C=O)Cc1cc(C(C)(C)C)c(O)c(C(C)(C)C)c1
inactive: [1] | [9] | [3] | [4] | [5] | [6] | [7] | [10] | [8]

CN[C@H](CC(C)C)C(=O)N[C@H]1C(=O)N[C@@H](CC(N)=O)C(=O)N[C@H]2C(=O)N[C@H]3C(=O)N[C@H](C(=O)N[C@H](C(=O)O)c4cc(O)cc(O)c4-c4cc3ccc4O)[C@H](O)c3ccc(c(Cl)c3)Oc3cc2cc(c3O[C@@H]2O[C@H](CO)[C@@H](O)[C@H](O)[C@H]2O[C@H]2C[C@](C)(N)[C@H](O)[C@H](C)O2)Oc2ccc(cc2Cl)[C@H]1O
inactive: [1] | [9] | [3] | [4] | [5] | [6] | [7] | [10] | [8]

NC(N)=NC(=O)c1nc(Cl)c(N2CCCCCC2)nc1N
inactive: [1] | [9]
active: [3] 8.91 µM | [4] 12.6 µM | [5] 4.47 µM | [6] 7.94 µM | [10] 2.82 µM | [8] 7.94 µM

CN1C2CCC1CC(OC(=O)C(O)c1ccccc1)C2 (centres undefined)
inactive: [1] | [2] | [3] | [4] | [5] | [6] | [7] | [8]

COc1ccccc1CNCCCCCCNCCCCCCCCNCCCCCCNCc1ccccc1OC
inactive: [1] | [2]
active: [3] 1.41 µM | [4] 2.24 µM | [5] 0.891 µM | [6] 2.24 µM | [7] 4.47 µM | [10] 1 µM | [8] 2 µM

CN(C)c1nc(N)c(C(=O)N=C(N)N)nc1Cl
active: [4] 12.6 µM | [5] 10 µM | [6] 11.2 µM | [10] 12.6 µM | [8] 12.6 µM
inactive: [1] | [9] | [7]

OC[C@H]1O[C@@H](n2cnc3c(NC4CCCCC4)ncnc32)[C@H](O)[C@@H]1O
inactive: [9] | [2] | [3] | [4] | [5] | [6] | [7] | [8]

O=C(Nc1cccc(C(=O)Nc2ccc(S(=O)(=O)O)c3cc(S(=O)(=O)O)cc(S(=O)(=O)O)c23)c1)Nc1cccc(C(=O)Nc2ccc(S(=O)(=O)O)c3cc(S(=O)(=O)O)cc(S(=O)(=O)O)c23)c1
active: [2] 8.91 µM
inactive: [9] | [3] | [4] | [5] | [6] | [7] | [10] | [8]

CNCC[C@H](Oc1ccc(C(F)(F)F)cc1)c1ccccc1
inactive: [9] | [2]

Cc1ccc(C(=O)O[C@H](C(=O)O)[C@@H](OC(=O)c2ccc(C)cc2)C(=O)O)cc1 (tested in a mixture with another compound)
inactive: [9] | [2] | [3] | [4] | [5] | [6] | [7] | [10] | [8]

O=C1NC(O)=NC1(c1ccccc1)c1ccccc1
inactive: [9] | [2] | [3] | [4] | [5] | [6] | [7] | [10] | [8]

COc1ccccc1N1CCN(CCCCNS(=O)(=O)c2cccc3c(N(C)C)cccc23)CC1
inactive: [1]
active: [3] 7.94 µM | [4] 14.1 µM | [5] 10 µM | [7] 10 µM | [10] 3.55 µM | [8] 12.6 µM

CN(C)c1ccc(/C=C2\C(=O)Nc3ccccc32)cc1
inactive: [1]
active: [3] 8.91 µM | [4] 12.6 µM | [10] 12.6 µM | [8] 10 µM

O=C1C(SCCO)=C(SCCO)C(=O)c2ccccc21
active: [3] 3.16 µM | [4] 2 µM | [5] 2.24 µM | [6] 11.2 µM | [7] 6.31 µM | [10] 10 µM | [8] 2 µM
inactive: [9] | [2]

CCCCCC(O)c1cccc(OCc2ccc3ccccc3n2)c1 (centres undefined)
inactive: [1]
active: [3] 6.31 µM | [4] 10 µM | [6] 15.8 µM | [7] 7.94 µM | [10] 6.31 µM | [8] 12.6 µM

COc1ccc(NC(=O)/C=C/c2ccc(Cl)cc2)cc1
inactive: [1]
active: [3] 10 µM | [4] 11.2 µM | [5] 11.2 µM | [6] 8.91 µM | [10] 10 µM | [8] 12.6 µM

C[C@@H](NC(=O)/C(C#N)=C/c1ccc(O)c(O)c1)c1ccccc1
inactive: [9] | [2]
active: [3] 11.2 µM | [4] 10 µM | [6] 12.6 µM | [10] 11.2 µM | [8] 11.2 µM

CCCCCCCCCCCCCCCC(=O)OC(CC(=O)O)C[N+](C)(C)C (centres undefined)
inactive: [1] | [3] | [4] | [6] | [7] | [8]

Cc1ccccc1CNc1ncnc2c1ncn2C1OC(CO)C(O)C1O (centres undefined)
inactive: [1] | [3] | [4] | [5] | [6] | [7] | [10] | [8]

Clc1ccc(N2CCN(Cc3c[nH]c4ncccc34)CC2)cc1
inactive: [1] | [2] | [7]

N.N.O=C(O)C1(C(=O)O)CCC1.[Pt]
inactive: [1] | [2] | [7]
active: [5] 12.6 µM | [10] 10 µM

CC(C)(C)c1ccc(S(=O)(=O)/C=C/C#N)cc1
active: [3] 10 µM | [4] 14.1 µM | [5] 10 µM | [6] 12.6 µM | [7] 11.2 µM | [10] 7.08 µM | [8] 8.91 µM
inactive: [9] | [2]

Fc1cccc(/C=N/N=C/c2cccc(F)c2)c1
inactive: [9] | [2] | [3] | [4] | [6] | [7] | [8]

O=c1[nH]c2ccccc2n1CCCN1CCN(C(c2ccccc2)c2ccccc2)CC1
active: [3] 7.08 µM | [4] 12.6 µM | [10] 4.47 µM | [8] 14.1 µM
inactive: [9] | [2]

CC12C(=O)OC(=O)C1(C)C1CCC2O1 (centres undefined)
active: [3] 3.98 µM | [4] 4.47 µM | [5] 3.16 µM | [6] 2.24 µM | [7] 4.47 µM | [10] 2.51 µM | [8] 3.98 µM
inactive: [9] | [2]

Oc1ccc(C2CNCc3sccc32)cc1O (centres undefined)
active: [3] 8.91 µM | [4] 12.6 µM | [6] 11.2 µM | [7] 8.91 µM | [10] 11.2 µM | [8] 11.2 µM
inactive: [9] | [2]

CC(=O)N[C@H](C(=O)O)C(C)(C)SN=O
inactive: [9] | [2] | [3] | [4] | [5] | [6] | [7] | [10] | [8]

Nc1ccn([C@@H]2O[C@H](CO)[C@@H](O)[C@@H]2O)c(=O)n1
inactive: [1] | [3] | [4] | [5] | [6] | [7] | [10] | [8]

O=C(O)[C@@H]1C[C@H](C(=O)O)N1
inactive: [9] | [2] | [3] | [4] | [5] | [6] | [7] | [10] | [8]

CCCCN1CCC(n2c(=O)[nH]c3ccccc32)CC1
inactive: [1] | [3] | [4] | [5] | [6] | [7] | [8]
active: [10] 8.91 µM

O=C(O)CC[C@@H](C(=O)O)N1C(=O)c2ccccc2C1=O
inactive: [1] | [3] | [4] | [5] | [6] | [7] | [10] | [8]

Oc1cc(O)cc(/C=C/c2ccc(O)c(O)c2)c1
inactive: [1] | [2]
active: [4] 8.91 µM | [5] 10 µM | [7] 12.6 µM | [10] 10 µM | [8] 12.6 µM

CN1CCc2cc(NC(=O)Nc3cccnc3)ccc21
inactive: [1] | [5] | [6] | [7]

CN(C)C(N)=NCCC[C@H](N)C(=O)O
inactive: [9] | [2] | [3] | [4] | [5] | [6] | [7] | [10] | [8]

CCCCC/C=C\CC(O)/C=C/c1cccc(CC(O)CCCCO)n1 (centres undefined)
inactive: [1] | [2] | [7]
active: [5] 14.1 µM

O=C(O)/C=C/C(O)c1ccc(Cl)cc1 (centres undefined)
inactive: [9] | [2] | [3] | [4] | [5] | [6] | [7] | [10] | [8]

CCCCCCCC/C=C\CCCCCCCC(=O)NCCO
active: [3] 3.55 µM | [4] 2.51 µM | [5] 3.98 µM | [6] 7.94 µM | [7] 8.91 µM | [10] 2.51 µM | [8] 4.47 µM

O=c1[nH]c2cc(C(F)(F)F)ccc2n1-c1cc(C(F)(F)F)ccc1O
active: [3] 4.47 µM | [4] 3.98 µM | [6] 10 µM | [7] 8.91 µM | [10] 7.08 µM | [8] 12.6 µM
inactive: [9]

NCCNC(=O)c1ncsc1-c1cccc(F)c1
inactive: [2] | [5] | [6] | [8]

NO
inactive: [9] | [2] | [7]

CCCCCCCCCCCCCCCC(=O)NCC(COP(=O)([O-])OCC[N+](C)(C)C)OCC (centres undefined)
inactive: [2] | [3] | [5] | [6] | [7] | [8]
